NR0B1 inh – NR0B1 (DAX1) inhibition; hit rate 0.99% among 340,000; inhibition, % at 6.75 µM; HEK293 Gal4-DAX1 luciferase reporter, luminescence; P51843;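 active = inhibition above the mean over all tested compounds plus 3 SD, cut at about 4.2% in these data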;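 note: 0% = DAX1-transfected cells with DMSO and 100% = empty-vector control cells with DMSO; inhibition shows as a rise in luminescence from relieved DAX1 repression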
Target sequence (P51843 207-470 limits assumed): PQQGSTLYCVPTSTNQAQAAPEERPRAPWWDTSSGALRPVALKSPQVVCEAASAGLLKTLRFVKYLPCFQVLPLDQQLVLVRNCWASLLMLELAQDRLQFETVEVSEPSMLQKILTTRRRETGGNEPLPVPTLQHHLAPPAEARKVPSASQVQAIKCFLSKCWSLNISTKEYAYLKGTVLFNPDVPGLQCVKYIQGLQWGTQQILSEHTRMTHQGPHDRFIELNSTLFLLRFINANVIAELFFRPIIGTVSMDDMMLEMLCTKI
HSF-1 act – increases HSF-1 driven luciferase reporter signal; hit rate 1.7% among 300,000; NIH3T3-HGL HSF-1 luciferase reporter, MG132, 8 h; 100% = twice DMSO control signal; activation, % at 9 µM;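 active = mean replicate activation of at least 50% with a set share of replicates each reaching 50%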;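 note: 0% = median of the neutral control wells and 100% = twice that signal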
HSP90 inh – HSP90 refolding inhibition in rabbit reticulocyte lysate. AID 1789. inhibition, % at 5.6 µM. luciferase refolding luminescence, 3 h. hit rate 0.91% among 290,000;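 active = inhibition above the screen-wide mean plus 3 SD, computed separately per campaign, cut at about 16% in these data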;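 note: 0% = DMSO wells and 100% = 60 µM geldanamycin wells; inhibitors lower the luminescence because luciferase stays unfolded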
AHR act – human AHR activation; P35869; AHR-responsive luciferase reporter cells, luminescence; activation, % at 5 µM; hit rate 2.5% among 320,000; in the data active = activation above about 47%;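 note: 0% = vehicle wells and 100% = reference agonist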
FXN GAA850 act – increases GAA850 frataxin promoter reporter activity. hit rate 0.56% among 360,000. HEK293 lucGAA850 FXN promoter luciferase reporter, 24 h; percent of 10 µM SAHA response. activation, % at 6 µM. AID 540364;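 active = activation above the average of all compounds screened plus 3 SD, cutoff fixed separately per campaign, cut at about 7.5% in these data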;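 note: 0% = DMSO wells and 100% = 10 µM SAHA wells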
HSF1 inhib – HSF1 inhibition; NIH3T3-HGL HSE-luciferase, MG132-induced, luminescence 8 h; hits give low values; activity change, negative = inhibition, % at 7.5 µM (by protocol); hit rate 0.77% among 300,000; AID 2098;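 active = more than half of replicate wells show activity change below -50%, luminescence cut by over half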;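 note: luciferase reports HSF-1 transcriptional activity via heat shock element; 0% = median of DMSO wells and -100% = zero luminescence signal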
* = called active by the depositor; . = no result shown. This is a sample that favours compounds with a hit; in the whole collection about 5.9% have one here.

SMILES | NR0B1 inh | HSF-1 act | HSP90 inh | AHR act | FXN GAA850 act | HSF1 inhib
Cn1c(-c2ccccc2)c(/C=N/NC(=O)c2ccc(O)cc2)c2ccccc21 | 8.7* | 48.1 | -1.5 | 34.6 | 3.0 | 26.0
CCOC(=O)C1CCN(c2cc(=O)n(C3CCCCC3)c(=O)[nH]2)CC1 | 0.5 | -1.3 | 1.9 | 0.0 | -1.5 | 2.4
CC(C)(C)c1ccc(-c2noc(-c3ccno3)n2)cc1 | 8.3* | 21.7 | 4.8 | -1.4 | 7.4 | 21.5
CCOc1ncccc1C(=O)OCc1cccc([N+](=O)[O-])c1 | -0.8 | 2.7 | -4.1 | -2.1 | 5.9 | -2.4
COc1cccc(CN2CCC2(C)C(=O)Nc2cccc(NS(C)(=O)=O)c2)c1OC (stereo not given) | . | . | . | . | -1.7 | .
COc1ccc(N=Nc2ccc(O)c3ncccc23)cc1 | 0.7 | -28.0 | 0.3 | 48.0* | 4.1 | -25.7
COc1ccc(/C=C2/SC(=O)N(CCNC(=O)C3CC(=O)N(Cc4ccccc4)C3)C2=O)cc1 (stereo not given) | -0.7 | . | . | . | 0.8 | .
COc1cccc2cc3c(=O)n(-c4ccccc4)nc-3oc12 | 1.0 | 5.7 | 1.5 | 49.1* | -0.9 | -4.4
COc1ccc(CCNC(=O)CSc2ccc(-c3ccco3)nn2)cc1 | -0.7 | -76.3 | -1.3 | 1.4 | 0.0 | -68.5*
Cc1cccc(N(C(=O)c2snc(C(N)=O)c2N)C(C(=O)NCC2CCCO2)c2c[nH]c3ccccc23)c1 (stereo not given) | -0.6 | -8.6 | -2.0 | 9.3 | 1.1 | -7.6
CCc1nc2c(OCC(=O)c3ccc(F)cc3)cccn2c1N(C)C(=O)c1ccccc1F | . | . | . | . | 0.6 | .
O=C(NC(=S)NCc1cccnc1)c1cccc2ccccc12 | 6.1* | 32.4 | -3.7 | 14.3 | 1.1 | 9.8
CCCc1cc(C(=O)N/N=C/c2ccc(CC)s2)c2ccccc2n1 | -2.9 | 6.7 | 2.5 | 41.1 | -3.4 | -8.5
Cc1ccc(C(=O)Cn2nnc3ccccc32)cc1C | 2.4 | 58.5* | 0.6 | 3.7 | 6.7 | 30.0
Cc1nn(-c2ccccc2)c(C)c1C(=O)OCc1ccc(C#N)cc1 | 1.3 | -4.8 | 1.4 | -4.8 | 3.1 | 12.4
CC(Oc1ccc(Cl)cc1Cl)C(=O)NNC(=O)c1cccnc1 (stereo not given) | 0.2 | -14.2 | -3.0 | 7.8 | 1.9 | -2.4
OC(CN1c2ccccc2Sc2ccccc21)Cn1nnc2ccccc21 (stereo not given) | -0.3 | 63.2* | -0.2 | 1.5 | -2.8 | 18.6
Cc1ccc(NC(=O)c2ccc([N+](=O)[O-])o2)cc1S(=O)(=O)N1CCOCC1 | . | 74.8* | 1.3 | 0.5 | 3.0 | 65.9
Cc1c(/C=C/C(=O)c2ccccc2)cnn1C | 3.6 | -5.5 | 0.8 | 0.2 | 4.4 | 11.6
O=c1c2ccccc2nc(SCCN2CCOCC2)n1CCc1ccccc1 | 0.3 | 28.0 | 1.2 | 52.0* | 0.8 | 12.7
CCCCn1nnnc1SCC(=O)Nc1ccc(N(C)C)cc1 | -2.1 | -2.0 | -1.4 | 70.8* | 2.1 | 6.4
N#CCCn1nnc2ccccc21 | 0.4 | -2.2 | 5.4 | 1.4 | -1.4 | -1.1
CCOc1ccc(-c2c(=O)n(OCc3ccccn3)c3ccccc3[n+]2[O-])cc1 | 0.4 | 9.4 | 2.2 | -5.8 | -1.2 | -3.7
C=C(C)c1cccc(C(C)(C)NC(=O)Nc2nnc(C(C)C)s2)c1 | -1.3 | 9.4 | 3.6 | 3.1 | 0.1 | 1.3
COC(=O)c1ccc(NC(=O)CSCc2ccccc2C)cc1 | 0.6 | 5.4 | -6.0 | 0.9 | 1.7 | 1.7
SMILES | NR0B1 inh | HSF-1 act | HSP90 inh | AHR act | FXN GAA850 act | HSF1 inhib
Cc1ccc(C)c(NC(=O)CN(C)C(=O)c2ccccc2OCc2ccc(Cl)cc2)c1 | -0.9 | 13.2 | . | 2.3 | -0.2 | 2.7
Cc1ccccc1NC(=O)Cc1nc(COC(=O)c2cc([N+](=O)[O-])ccc2N)cs1 | 0.5 | 1.5 | -1.1 | -0.2 | 2.9 | 1.5
COc1ccc2c(c1)C(c1ccccc1)NC(=O)C2 (stereo not given) | -0.7 | 9.6 | . | 1.9 | 1.9 | -4.3
CC(=O)N1CCN(C(=O)COC(=O)c2oc3ccccc3c2C)CC1 | 0.6 | . | . | 1.4 | -0.1 | .
O=C(NCc1cccnc1)c1ccc([N+](=O)[O-])o1 | 0.5 | 69.8* | 2.4 | -2.1 | 5.3 | 28.9
Cc1ccc(S(=O)(=O)CC(=O)N(CCCN2CCOCC2)c2nc3c(F)cccc3s2)cc1 | 2.1 | 12.7 | . | 4.3 | -0.4 | 6.3
CC(=O)SC(C[N+](=O)[O-])c1cn(C(C)=O)c2ccccc12 (stereo not given) | 0.7 | 203.8* | 1.4 | 62.9* | 2.3 | 168.8
C=CCOc1cccc(C(=O)Nc2ncn[nH]2)c1 | 0.5 | 15.5 | -0.8 | 57.8* | 1.2 | -2.6
O=C(Nc1ccc2c(c1)OCO2)N1CCCc2ccccc21 | 1.5 | -3.8 | -1.6 | 55.5* | 0.9 | -8.9

High-throughput results: PubChem, several laboratories
